Screening data (PubChem)
Shown are actives, neighbours in structure and some others; about 2.5% of the full set was active somewhere.
POLH inh: DNA polymerase eta (human) inhibition. recombinant Pol eta, fluorescent DNA replication assay. Potency, µM (titrated, usually from 114 µM), for the others: top-dose activity change, negative = inhibition, usual class: inhibitors. 390,000 compounds, 1.2% hits; note: % is set by controls: 0 for no effect and ±100 for the full control effect
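Fluorescent replication assay: 50 nM final substrate added after a 15 min room-temperature compound preincubation with 10 nM enzyme. Signal taken at 0 min and again at 10 min.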
Pol iota inh: blocks human DNA polymerase iota activity | Q9UNA4 | Pol iota fluorescent replication assay, 10 min | Potency, µM (doses to about 115 µM), for inactives: at the top dose activity, negative = inhibition, hits mostly inhibitors | 390,000 compounds, 1% hits
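Fluorescent replication assay read twice, at 0 min and 10 min after adding 50 nM (final) substrate. Enzyme (10 nM) and compounds were first incubated 15 min at room temperature; enzyme-free buffer wells were negative controls.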
POLK inh: DNA polymerase kappa (human) inhibition | 400,000 compounds, 0.53% hits | purified Pol kappa, fluorescent DNA synthesis assay, 10 min | Potency, µM (series often up to 107 µM), for the others: at the highest dose activity, negative = inhibition, hits mostly inhibitors | Q9UBT6; note: % is set by controls: 0 for no effect and ±100 for the full control effect
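Activity was followed as the change in fluorescence between reads at 0 and 10 min after starting the reaction with 50 nM substrate. Beforehand, 10 nM polymerase had been preincubated with compound for 15 min at room temperature.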
Pol beta inh: inhibitors of human DNA polymerase beta; P06746; Pol beta primer extension/strand displacement, fluorescence kinetic; Potency, µM (series often up to 114 µM), without a hit: top-dose activity change, negative = inhibition, most hits filed as inhibitors; 340,000 compounds, 1.3% hits; note: % is set by controls: 0 for no effect and ±100 for the full control effect
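Values derive from four-parameter Hill fits of normalized kinetic data: reads at 0 and 10 min following addition of 50 nM substrate to 10 nM Pol beta preincubated 15 min with compound.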
L3MBTL1 inh: L3MBTL1 (human) inhibition; Q9Y468; Potency, µM (titrated, usually from 57.1 µM), inactives show at the highest dose activity, negative = inhibition, actives largely listed as inhibitors; AlphaScreen L3MBTL1–H3K9me1 peptide binding; 230,000 compounds, 0.66% hits; note: % is set by controls: 0 for no effect and ±100 for the full control effect; nearly all actives have a fitted effect of over 60% in size
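Read-out is AlphaScreen signal from streptavidin donor and nickel chelate acceptor beads (10 ug/mL final each) bridging L3MBTL1 (50 nM) and biotinylated K9-monomethylated H3(1-15) peptide (75 nM), after 30 min compound exposure at room temperature.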
WRN helicase inh: inhibitors of human WRN helicase. Potency, µM (highest dose often 114 µM), for inactives: at the top dose activity change, negative = inhibition, actives largely listed as inhibitors. 360,000 compounds, 0.46% hits. Q14191. WRN helicase unwinding, fluorescent forked duplex, kinetic. AID 651768; note: % is set by controls: 0 for no effect and ±100 for the full control effect; nearly all actives have a fitted effect of over 55% in size
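Primary qHTS, 1536-well format. 20 nM WRN + compound, 15 min RT; start with 100 nM forked fluorophore/quencher duplex, 2 mM ATP (final); kinetic read ex 525/em 598 nm.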
The depositor's hits bear a star; ? = inconclusive; . = no result shown; [ ] = dose if it differs, or a comment. Calls come from the whole dose curve; as a rule, active = well fitted curve in the direction sought with a large enough effect; inconclusive = small, poorly fitted or top-dose-only effect, or another doubt; inactive = no such curve, though single readings can be large; an effect the other way counts as inactive or inconclusive. Potency is the fitted concentration of half-maximal effect.

SMILES | POLH inh | Pol iota inh | POLK inh | Pol beta inh | L3MBTL1 inh | WRN helicase inh
C=C1c2cccc(O)c2C(=O)C2C(=O)[C@]3(O)C(=O)C(C(N)=O)C(=O)[C@@H](N(C)C)[C@@H]3[C@@H](O)[C@H]12 (stereo partly drawn) | ? | 1.3µM* | ? | . | 0.89µM* | ?
O=C(Nc1ccc2c(c1)OCCO2)C(c1ccc(C(F)(F)F)cc1)n1c(=O)c(-c2cc3ccccc3[nH]2)nc2ccccc21 (stereo not drawn) | . | . | . | . | . | -4%
Cc1ccc(-c2c(C(=O)N/N=C/c3cccnc3)nnn2-c2nonc2N)cc1 | -11% | 14% | 1% | 1% | . | -1%
Clc1ccc2c(NNc3ccccc3Cl)ccnc2c1 | 2% | 14% | -12% | 0% | ? | -3%
CN(Cc1ccccc1)C(=O)c1cc(=O)[nH]c2ccccc12 | -6% | -7% | -9% | 24% | 0% | 5%
N#CCSc1ncnc2sc3c(c12)CCC3 | 89µM* | ? | ? | ? | 0% | -13%[57.1 µM]
CC1CCCCC1NC(=O)CCc1nc2sc3c(c2c(=O)[nH]1)CCCC3 (stereo not drawn) | ? | ? | -31% | . | -1% | -34%
O=C(Nc1ccccc1)N1CCCC2CCCCC21 (stereo not drawn) | -15% | 6% | -17% | -1% | -3% | -8%
Nn1c(SCc2nc3ccccc3[nH]2)nnc1-c1cccnc1 | -11% | -7% | -1% | 1% | 0% | 4%
CC(N)(Cc1ccc(O)c(O)c1)C(=O)O (stereo not drawn) | -3%[57.1 µM] | ? | ? | 5.6µM* | . | .
CCOC(=O)N1CCC(NS(=O)(=O)c2cc3c(cc2Br)CCN3C(=O)CC)CC1 | -17% | 10% | -2% | . | . | 5%
Cc1ccc(CN2CC(C(=O)Nc3nnc(SCc4c(Cl)cccc4Cl)s3)CC2=O)cc1 (stereo not drawn) | ? | ? | -25% | 13µM* | -21% | ?
COC(=O)c1ccc(CCc2cc(O)ccc2O)cc1 | -5% | 16% | -5% | . | . | 56µM*
COc1ccc(C(=O)N/N=C/c2ccc(OC)c(CN3CCCc4ccccc43)c2)cc1 | -3% | 44% | -20% | 20µM* | ? | 4%
N#C/C(=C\c1cccc(O)c1)C(=O)Nc1ccc2c(c1)OCCO2 | -5% | 79µM* | 0% | -6% | 26% | ?
O=C(CN1CCN(C(=O)c2ccccc2)CC1)Nc1ccccc1 | -26% | 22% | 5% | 14% | . | 11%
COC(=O)c1sc(N)c(C(=O)OC)c1COC(=O)C1CC(=O)N(Cc2ccco2)C1 (stereo not drawn) | 79µM* | ? | -7% | 11µM* | ? | ?
COC(C(=O)NNS(=O)(=O)c1ccc([N+](=O)[O-])cc1)c1ccccc1 (stereo not drawn) | -4% | -6% | -3% | 66% | . | 6%
CCOC(=O)c1cc2c(=O)n3ccccc3nc2n(Cc2ccco2)c1=NC(=O)c1ccc(C)c(C)c1 | -13% | ? | -23% | -20% | . | .
C/C(N)=C(/C#N)C(=O)CSc1nnc(COc2ccccc2Cl)o1 | ? | 89µM* | -8% | 40µM* | . | -4%[11.6 µM]
O=S(OCCN1CCOCC1)C(c1ccccc1)c1ccccc1 (stereo not drawn) | -16% | 31% | 3% | . | . | 4%
O=C(Nc1cccc(N=Cc2cc(Cl)cc(Br)c2O)c1)c1ccco1 | ? | 22% | -24% | 7% | -12% | ?
O=C(O)c1ccc(Cl)c2c1C1C=CCC1C(c1ccccn1)N2 (stereo not drawn) | . | . | . | 8.9µM* | . | .
CC1=CC(C)(C)NC(=S)N1c1cccc2cc(S(=O)(=O)O)ccc12 | 13µM* | ? | -18% | 50µM* | ? | -22%
Cc1cc(C)c(C(=O)/C=C/c2cccc3ccccc23)c(=O)[nH]1 | ? | -10% | -16% | 18% | -8% | -5%
Cc1sc2nc(SCC(=O)Nc3c(C)n(C)n(-c4ccccc4)c3=O)n(C)c(=O)c2c1C | ? | ? | -27% | 20µM* | -23% | -15%
Cc1nc(Nc2nc3ccccc3o2)nc2c1CCC2 | 4% | 2% | -17% | 7% | 0% | -14%
CC1CCN(C(=O)c2ncn3c2c(=O)[nH]c2ccc(Br)cc23)CC1 | -13% | . | . | . | . | 3%
